Among the data in ChEMBL document CHEMBL3988442, “University of Dundee, Small-Polar-MMV Screening Library” (2021) are Percent Effect values, retold here.

Parameters in all cases: scale not given: direction of the effect not stated beside the values
In test [1] the target is Protein translocase subunit SecA (Escherichia coli (strain K12)) (UniProt P10408). Kind of test: Assay to Identify E. coli SecA ATPase Inhibitors. The following applies: 30 µM. Format: functional.
The target of test [2] is T1, Ubiquitin-activating enzyme e1, putative (Leishmania donovani (strain BPK282A1)) (UniProt E9BSI1).
T1 sequence (whole entry): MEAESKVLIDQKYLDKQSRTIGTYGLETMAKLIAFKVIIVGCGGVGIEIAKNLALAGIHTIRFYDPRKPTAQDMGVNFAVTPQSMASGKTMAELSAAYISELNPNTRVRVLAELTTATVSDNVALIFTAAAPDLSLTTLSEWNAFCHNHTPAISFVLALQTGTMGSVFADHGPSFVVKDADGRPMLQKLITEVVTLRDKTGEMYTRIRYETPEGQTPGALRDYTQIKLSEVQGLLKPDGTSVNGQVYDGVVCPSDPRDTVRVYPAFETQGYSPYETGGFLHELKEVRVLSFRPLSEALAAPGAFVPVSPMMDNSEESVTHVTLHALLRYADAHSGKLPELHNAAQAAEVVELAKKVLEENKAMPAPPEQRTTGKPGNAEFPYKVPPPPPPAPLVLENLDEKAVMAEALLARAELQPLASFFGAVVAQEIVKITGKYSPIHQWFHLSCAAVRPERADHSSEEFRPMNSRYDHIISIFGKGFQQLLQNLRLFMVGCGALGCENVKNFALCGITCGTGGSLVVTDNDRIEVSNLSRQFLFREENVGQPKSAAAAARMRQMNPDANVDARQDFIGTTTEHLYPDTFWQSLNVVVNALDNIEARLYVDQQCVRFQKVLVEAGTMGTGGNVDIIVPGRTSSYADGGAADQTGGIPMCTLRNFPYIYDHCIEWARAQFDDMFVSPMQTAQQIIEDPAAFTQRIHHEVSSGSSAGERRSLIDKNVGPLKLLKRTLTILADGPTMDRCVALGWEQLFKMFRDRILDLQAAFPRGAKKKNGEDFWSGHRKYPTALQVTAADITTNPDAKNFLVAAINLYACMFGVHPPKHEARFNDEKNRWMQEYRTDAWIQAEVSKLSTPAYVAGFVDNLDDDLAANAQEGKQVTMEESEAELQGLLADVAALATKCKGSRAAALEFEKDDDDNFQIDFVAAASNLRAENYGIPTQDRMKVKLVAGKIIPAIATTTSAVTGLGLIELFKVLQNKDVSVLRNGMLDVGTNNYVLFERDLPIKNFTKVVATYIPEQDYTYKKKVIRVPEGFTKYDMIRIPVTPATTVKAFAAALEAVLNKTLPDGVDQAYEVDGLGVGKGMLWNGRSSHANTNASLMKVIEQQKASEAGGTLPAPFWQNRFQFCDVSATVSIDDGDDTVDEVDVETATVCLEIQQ
Kind of test: Leishmania donovani Ubiquitin Activating Enzyme (LdE1). Format: functional. The settings on record: 30 µM.

Test [3] concerns the target Sialic acid-binding Ig-like lectin 9 (Homo sapiens) (UniProt Q9Y336). Kind of test: Hs-Siglec9 ALPHAscreen SOP 20170721. The settings on record: 10 µM. (In general: Bead proximity is the source of the signal in Alpha formats.)
The test system of the next test is Trypanosoma cruzi. Kind of test: Trypanosoma cruzi phosphomannomutase and mannose-1-phosphate guanylyltransferase assay. Format: functional. The settings on record: 10 µM.
The target of test [4] is T2, Arginase-2, mitochondrial (Homo sapiens) (UniProt P78540).
T2 sequence (whole entry): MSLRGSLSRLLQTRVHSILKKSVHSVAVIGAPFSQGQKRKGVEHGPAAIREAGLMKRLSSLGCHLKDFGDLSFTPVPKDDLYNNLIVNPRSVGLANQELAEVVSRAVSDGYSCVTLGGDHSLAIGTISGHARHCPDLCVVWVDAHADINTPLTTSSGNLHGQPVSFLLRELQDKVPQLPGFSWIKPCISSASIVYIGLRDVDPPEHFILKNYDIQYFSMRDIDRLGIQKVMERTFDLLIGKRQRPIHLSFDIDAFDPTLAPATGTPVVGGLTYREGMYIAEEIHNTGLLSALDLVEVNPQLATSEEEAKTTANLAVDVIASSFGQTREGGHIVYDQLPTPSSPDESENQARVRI
In words: in vitro enzyme assay to detect the production of urea directly proportional to the activity of Arginase II. Note: in the data most compounds retested in dose-response had high values. The settings on record: 33.3 µM. Format: functional.

Test [5] has as its target T3, Proteasome subunit beta (Trypanosoma cruzi) (UniProt O96673).
T3 sequence (whole entry): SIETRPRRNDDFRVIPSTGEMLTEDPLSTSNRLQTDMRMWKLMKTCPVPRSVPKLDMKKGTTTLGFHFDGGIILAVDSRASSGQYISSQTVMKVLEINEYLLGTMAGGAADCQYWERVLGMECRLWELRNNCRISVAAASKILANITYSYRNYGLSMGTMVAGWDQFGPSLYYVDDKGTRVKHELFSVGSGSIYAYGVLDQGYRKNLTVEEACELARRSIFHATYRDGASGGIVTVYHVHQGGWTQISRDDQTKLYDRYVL
Kind of test: Trypanosoma cruzi proteasome chymotrypsin-like activity (TcProtChymo) assay. Note: in the data most compounds retested in dose-response had high values. The following applies: 9.37 µM. Format: functional.

A further test is filed under the species Homo sapiens. In words: To identify inhibition of the IFN signalling (Jak-Stat) pathway via expression of an eGFP reporter gene under the control of an IFN-stimulated response element (ISRE) containing MxA promoter. The class given is functional. The settings on record: 30 µM.
Test [6] has as its target T4, Tyrosyl-tRNA synthetase, putative (Trypanosoma cruzi (strain CL Brener)) (UniProt Q4DSP6).
T4 sequence (whole entry): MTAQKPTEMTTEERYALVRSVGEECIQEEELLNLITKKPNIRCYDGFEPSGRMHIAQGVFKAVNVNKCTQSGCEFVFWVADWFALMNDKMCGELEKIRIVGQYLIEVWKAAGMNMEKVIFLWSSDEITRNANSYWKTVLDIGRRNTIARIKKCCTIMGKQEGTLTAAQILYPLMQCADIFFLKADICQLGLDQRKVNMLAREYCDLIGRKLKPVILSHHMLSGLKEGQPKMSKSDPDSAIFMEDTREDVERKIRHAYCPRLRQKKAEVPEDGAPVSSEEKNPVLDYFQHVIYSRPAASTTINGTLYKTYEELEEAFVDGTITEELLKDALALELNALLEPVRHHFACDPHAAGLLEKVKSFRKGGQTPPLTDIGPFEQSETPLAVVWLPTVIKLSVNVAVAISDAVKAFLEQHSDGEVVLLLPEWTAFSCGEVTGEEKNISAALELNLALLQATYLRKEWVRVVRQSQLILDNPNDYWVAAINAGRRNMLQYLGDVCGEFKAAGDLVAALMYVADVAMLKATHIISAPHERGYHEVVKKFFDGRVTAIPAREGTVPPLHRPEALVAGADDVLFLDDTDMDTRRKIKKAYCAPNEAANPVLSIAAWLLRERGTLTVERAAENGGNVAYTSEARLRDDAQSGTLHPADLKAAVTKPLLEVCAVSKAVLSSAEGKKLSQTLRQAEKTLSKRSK
Kind of test: Trypanosoma cruzi tyrosyl tRNA synthetase (TcYRS) _High Tyrosine SOP. Note: in the data most compounds retested in dose-response had high values. The settings on record: 30 µM. The class given is functional.

Test [7] has as its target T4, Tyrosyl-tRNA synthetase, putative (Trypanosoma cruzi (strain CL Brener)). Kind of test: Trypanosoma cruzi tyrosyl tRNA synthetase (TcYRS) SOP. The class given is functional. The following applies: 30 µM.
The target in test [8] is Chromo domain-containing protein 1 (Saccharomyces cerevisiae (strain ATCC 204508 / S288c) (Baker's yeast)) (UniProt P32657). In words: ScCHD-1 Enzyme Inhibition Assay. Note: in the data most compounds retested in dose-response had high values. Format: functional. The following applies: 30 µM.

The structures appear in SMILES notation. For some of these results: Measured potencies and affinities stand elsewhere.

Sequence of Chromo domain-containing protein 1 (Saccharomyces cerevisiae (strain ATCC 204508 / S288c) (Baker's yeast)) (P32657 whole entry, the tested form may be a part): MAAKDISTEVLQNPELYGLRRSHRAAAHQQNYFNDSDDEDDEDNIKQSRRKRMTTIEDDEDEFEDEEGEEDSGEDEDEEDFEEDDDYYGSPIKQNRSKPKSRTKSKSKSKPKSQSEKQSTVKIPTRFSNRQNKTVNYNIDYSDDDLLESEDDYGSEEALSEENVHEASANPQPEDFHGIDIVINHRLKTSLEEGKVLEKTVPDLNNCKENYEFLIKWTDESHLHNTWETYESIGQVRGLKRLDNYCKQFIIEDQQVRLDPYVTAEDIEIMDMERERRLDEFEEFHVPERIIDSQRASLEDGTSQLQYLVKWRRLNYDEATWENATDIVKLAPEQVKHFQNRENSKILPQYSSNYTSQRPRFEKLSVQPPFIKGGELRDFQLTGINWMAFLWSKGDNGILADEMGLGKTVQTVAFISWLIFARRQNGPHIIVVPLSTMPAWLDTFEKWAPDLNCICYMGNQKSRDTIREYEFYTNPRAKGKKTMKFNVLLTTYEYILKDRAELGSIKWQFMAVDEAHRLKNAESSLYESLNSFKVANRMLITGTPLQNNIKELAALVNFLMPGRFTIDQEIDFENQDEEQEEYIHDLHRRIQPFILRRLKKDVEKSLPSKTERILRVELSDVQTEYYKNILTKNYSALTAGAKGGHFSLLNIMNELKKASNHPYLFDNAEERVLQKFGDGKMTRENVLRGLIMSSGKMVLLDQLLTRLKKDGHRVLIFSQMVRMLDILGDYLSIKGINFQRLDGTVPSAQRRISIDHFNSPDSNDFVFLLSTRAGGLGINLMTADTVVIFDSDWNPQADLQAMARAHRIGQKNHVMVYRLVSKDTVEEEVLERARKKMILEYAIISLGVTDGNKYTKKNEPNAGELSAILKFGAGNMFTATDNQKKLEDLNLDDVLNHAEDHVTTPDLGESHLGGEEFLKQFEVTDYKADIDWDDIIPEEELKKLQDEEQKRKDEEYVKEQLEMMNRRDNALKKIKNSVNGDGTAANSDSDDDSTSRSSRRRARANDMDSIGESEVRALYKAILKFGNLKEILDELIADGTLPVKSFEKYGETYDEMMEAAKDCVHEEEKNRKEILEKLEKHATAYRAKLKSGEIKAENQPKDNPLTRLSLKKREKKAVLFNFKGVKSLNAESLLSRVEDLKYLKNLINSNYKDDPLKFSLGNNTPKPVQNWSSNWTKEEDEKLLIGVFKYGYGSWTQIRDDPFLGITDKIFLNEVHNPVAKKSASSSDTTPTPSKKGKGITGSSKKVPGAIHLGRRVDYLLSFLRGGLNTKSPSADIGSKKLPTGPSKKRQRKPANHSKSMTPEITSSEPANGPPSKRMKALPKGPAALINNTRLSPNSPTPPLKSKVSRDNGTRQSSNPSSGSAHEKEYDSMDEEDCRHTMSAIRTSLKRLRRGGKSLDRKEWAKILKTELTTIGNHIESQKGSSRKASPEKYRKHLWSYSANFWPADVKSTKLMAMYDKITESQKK
Sequence of Protein translocase subunit SecA (Escherichia coli (strain K12)) (P10408 whole entry): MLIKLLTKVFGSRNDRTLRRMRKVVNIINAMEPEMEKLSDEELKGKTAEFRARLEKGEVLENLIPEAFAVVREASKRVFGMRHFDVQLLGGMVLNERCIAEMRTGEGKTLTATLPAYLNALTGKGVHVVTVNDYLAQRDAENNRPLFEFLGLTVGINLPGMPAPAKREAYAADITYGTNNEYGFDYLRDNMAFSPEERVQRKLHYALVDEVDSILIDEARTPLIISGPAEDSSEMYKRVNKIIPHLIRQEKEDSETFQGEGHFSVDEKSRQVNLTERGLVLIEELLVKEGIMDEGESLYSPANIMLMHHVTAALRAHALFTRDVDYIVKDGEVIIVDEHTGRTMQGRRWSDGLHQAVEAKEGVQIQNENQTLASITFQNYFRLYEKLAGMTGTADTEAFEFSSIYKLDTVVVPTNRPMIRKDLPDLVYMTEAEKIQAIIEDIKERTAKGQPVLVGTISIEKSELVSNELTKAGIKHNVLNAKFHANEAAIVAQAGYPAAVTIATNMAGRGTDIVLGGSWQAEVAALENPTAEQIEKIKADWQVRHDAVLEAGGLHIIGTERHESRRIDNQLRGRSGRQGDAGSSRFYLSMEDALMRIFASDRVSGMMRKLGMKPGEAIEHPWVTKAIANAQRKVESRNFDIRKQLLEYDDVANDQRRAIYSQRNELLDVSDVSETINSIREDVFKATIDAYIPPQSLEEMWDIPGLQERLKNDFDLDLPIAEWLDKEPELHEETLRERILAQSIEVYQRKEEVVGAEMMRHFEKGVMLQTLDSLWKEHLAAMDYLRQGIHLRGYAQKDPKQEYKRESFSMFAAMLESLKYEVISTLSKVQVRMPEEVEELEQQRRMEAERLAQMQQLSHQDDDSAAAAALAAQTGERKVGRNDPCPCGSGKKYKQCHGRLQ
Sequence of Sialic acid-binding Ig-like lectin 9 (Homo sapiens) (Q9Y336 whole entry): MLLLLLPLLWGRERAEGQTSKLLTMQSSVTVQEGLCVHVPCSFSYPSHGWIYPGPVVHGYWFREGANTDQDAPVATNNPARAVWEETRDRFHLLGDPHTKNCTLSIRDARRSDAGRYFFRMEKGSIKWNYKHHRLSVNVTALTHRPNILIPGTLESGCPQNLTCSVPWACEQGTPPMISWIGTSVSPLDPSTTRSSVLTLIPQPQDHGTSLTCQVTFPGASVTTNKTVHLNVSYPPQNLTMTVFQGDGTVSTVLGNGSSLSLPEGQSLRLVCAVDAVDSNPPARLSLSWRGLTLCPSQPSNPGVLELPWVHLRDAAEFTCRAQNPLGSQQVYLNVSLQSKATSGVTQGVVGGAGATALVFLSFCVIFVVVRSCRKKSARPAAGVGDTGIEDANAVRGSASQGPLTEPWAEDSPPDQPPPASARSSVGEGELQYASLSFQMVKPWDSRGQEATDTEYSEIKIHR

For `CN(Cc1ccc(F)cc1)[C@@H]1CN(C(=O)c2cccs2)C[C@H]1O`, the Percent Effect in test [1] was -4.06%; in test [2], 17.3%; in test [3], -0.715%; with Trypanosoma cruzi, 1.97%; in test [4], -3.1%; in [5], 17.6%. In addition, the Percent Effect is 10.6% in the test listed under Homo sapiens, 5.29% in test [6], 20% in [7] and -21.9% in test [8].

For the molecule `COc1ccccc1OCC(=O)NS(=O)(=O)c1ccc(Br)s1`, the Percent Effect in [1] was -3.35%; in test [2] it was 5.2%; in test [3] it was 18.6%; in the test with Trypanosoma cruzi, -2.61%; in test [4], 2.66%; in [5] it was 6.14%. For the same molecule, the Percent Effect in the test filed under Homo sapiens was 1.82%; in test [6], -1.96%; in test [7], 7.06%; in test [8], -3.46%.

Regarding `CN1[C@@H](C(=O)NCC2CC2)C[C@@H]2CN(Cc3ccco3)C[C@@H]21`, the Percent Effect in [1] is -3.17%; in test [2], 19.5%; in [3], -3.11%; in the test on Trypanosoma cruzi, -6.57%; in [4], 3.65%; in test [5], 19.5%. Moreover, the Percent Effect in the test listed under Homo sapiens was 13.8%; in test [6], 5.8%; in test [7], 10%; in test [8], -4.24%.

With `Cc1nn(C)c(Cl)c1CNCc1ccc(OCC(N)=O)cc1`, the Percent Effect in [1] is -6.28%; in test [2] it was 10.7%; in test [3], 0.0227%; with Trypanosoma cruzi, 4.42%; in test [4] it was 2.22%; in [5], 10.9%. Also, the Percent Effect is 16.6% in the test filed under Homo sapiens, 1.58% in [6], 12.8% in test [7] and -10.2% in test [8].

As for `c1ccc(OCc2ccncc2)c(CNC2CCc3ncnn3C2)c1` (stereo not given), the Percent Effect was 1.01% in test [1]; 17.9% in test [2]; -16.6% in test [3]; -0.845% in the test with Trypanosoma cruzi; 10.7% in [4]; 11.5% in [5]. Further, the Percent Effect in the test filed under Homo sapiens is 20%; in [6] it was 7.18%; in test [7], 18.1%; in test [8] it was -0.669%.

For `Cc1c(F)cccc1CN1CCn2nc(CNC(=O)N(C)C)cc2C1`, the Percent Effect in test [1] is -5.26%; in test [2], 10.8%; in test [3], 14.7%; in the test with Trypanosoma cruzi it was 9.21%; in test [4], 28.3%; in test [5] it was 8.05%. The Percent Effect in the test listed under Homo sapiens is 4.47%; in test [6] it was 5.85%; in test [7], 17.1%; in test [8] it was -7.8%.

Consider `CCn1ncnc1C1CC(=O)NCc2nc3ccccn3c21` (stereo not given), for which the Percent Effect in test [1] was -7.68%; in test [2] it was 10.8%; in [3], 16.9%; in the test on Trypanosoma cruzi it was 6.11%; in test [4], 10.8%; in test [5], 4.62%. In addition, the Percent Effect in the test filed under Homo sapiens amounted to 14.8%; in test [6], 5.85%; in test [7], 9.76%; in [8], 84%.

For the molecule `c1ccc2cc(OCCN3CCn4c(nnc4C4CC4)C3)ccc2c1`, the Percent Effect in test [1] is -5.63%; in test [2], -18.7%; in test [3], -1.64%; with Trypanosoma cruzi, 1.61%; in [4] it was -5.32%; in [5], 4.33%. Moreover, the Percent Effect in the test listed under Homo sapiens is -7.36%; in test [6] it was 1.58%; in [7], -10.3%; in test [8], -10.9%.

For `Cn1c(C2CC2)nc2c1CCN(CCS(=O)(=O)c1ccccc1)C2`, the Percent Effect was -3.66% in test [1]; -5.33% in test [2]; 1.61% in [3]; 5.22% with Trypanosoma cruzi; 0% in [4]; -2.46% in test [5]. The Percent Effect in the test filed under Homo sapiens was 3.62%; in test [6] it was 0.526%; in test [7], 0%; in test [8], -4.67%.

`CC(C)CCN(C)C(=O)c1nc(S(C)(=O)=O)n2ccccc12`: the Percent Effect is -4.72% in test [1]; 12.8% in [2]; -6.5% in test [3]; 5.16% with Trypanosoma cruzi; 1.23% in test [4]; 2.13% in test [5]. Also, the Percent Effect in the test filed under Homo sapiens was 0.306%; in test [6] it was 6.22%; in test [7] it was 10.8%; in test [8], -1.74%.

For `Cc1ccc(C(N)c2cccc(S(C)(=O)=O)c2)cc1` (stereo not given), the Percent Effect in test [1] is -4.76%; in [2] it was 10.7%; in [3] it was 8.28%; with Trypanosoma cruzi, -1.81%; in [4], 5.76%; in [5] it was 5.34%. Further, the Percent Effect was 27% in the test filed under Homo sapiens, 4.74% in test [6], 5.13% in test [7] and -9.27% in test [8].

For the molecule `Cc1c[nH]cc1C(=O)N1CCN(CCc2cccs2)CC1`, the Percent Effect is -4.85% in test [1]; 5.13% in [2]; -6.52% in [3]; 3.29% with Trypanosoma cruzi; 2.05% in [4]; -3.67% in test [5]. The Percent Effect in the test filed under Homo sapiens was 3.15%; in [6], 5.26%; in [7], 8.43%; in [8], 0.816%.

Turning to `c1cnc(N2CCC3(CCN(CC4CC4)CC3)CC2)nc1`, the Percent Effect in [1] was -6.61%; in [2], 3.9%; in [3] it was -1.99%; with Trypanosoma cruzi it was -2.82%; in test [4], -5.67%; in [5], 6.09%. Moreover, the Percent Effect in the test filed under Homo sapiens is -6.66%; in test [6], 5.79%; in [7], 12.8%; in [8], -1.89%.
